Measurements reported in PubChem BioAssay AID652053 (Broad Institute, 2013).
Out of some 1,300 compounds screened, about 930 (72%) were called active.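 How the source made its calls: active means fitted curve reaches 40% activation signal increase at or below the top valid tested concentration in every replicate test; inconclusive means replicate tests disagree in their calls; inactive means all replicate tests inactive, including effects opposite the expected signal rise.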 The set was probably picked from earlier hits. The list is a sample of the results. Results with a measured potency or affinity are listed apart.

Assay: suppression of miR-122 activity, Renilla luciferase sensor – cell-based, Huh7 psiCHECK-miR122, cherry-pick, dose response (AID 652053)
Conditions: Huh7 psiCHECK-miR122 Renilla luciferase reporter, 48 h; series mostly up to 35 µM; activation (miR-122 inhibition): at the top concentration

Activation (miR-122 inhibition), inactive:
Cc1cccc(OCCCC(=O)Nc2ccc(Cl)c(S(=O)(=O)N3CCOCC3)c2)c1 26.7%
COC(=O)c1cc(Br)ccc1NC(=O)Nc1ccccc1 -7.49%
COc1ccc2c(c1)C(C)=CC(C)(C)N2S(=O)(=O)c1ccc(Br)cc1 20.6%
C[C@H](CO)N1C[C@H](C)[C@H](CN(C)S(=O)(=O)c2ccc(Cl)cc2)Oc2ccc(N(C)C)cc2CC1=O -4.37%
C[C@H](CO)N1C[C@H](C)[C@H](CN(C)S(C)(=O)=O)Oc2ccc(N(C)C)cc2CC1=O 10.5%
C[C@H](CO)N1C[C@H](C)[C@H](CN(C)CC2CC2)Oc2ccc(N(C)C)cc2CC1=O -3.7%
CC(C)NC(=O)N(C)C[C@@H]1Oc2ccc(N(C)C)cc2CC(=O)N([C@H](C)CO)C[C@@H]1C -7.22%
CCCOC(=O)c1[nH]c2c(c1C)C(=O)CC(c1cccs1)C2 (stereo not given) 27.8%
CC(C)N1C(=O)CC(Nc2ccc(N3CCOCC3)cc2)C1=O (stereo not given) 14.4%
CCn1c(SCC(=O)Nc2ccc(N3CCOCC3)cc2)nnc1-c1ccc(OC)cc1 -11.1%
Clc1ccc(CNc2nc(N3CCOCC3)nc(N3CCOCC3)n2)cc1 -7.36%
CCCNC(=O)C[C@@H]1CC[C@@H]2[C@H](COc3ccc(NC(=O)Nc4c(C)noc4C)cc3C(=O)N2C)O1 -2.46%
CC(C)C(=O)Nc1ccc2c(c1)C(=O)N(C)[C@H]1CC[C@@H](CC(=O)NCC3CC3)O[C@@H]1CO2 1.56% [at 30 µM]
COc1ccccc1CNC(=O)C[C@H]1CC[C@H]2[C@H](COc3ccc(NC(=O)Nc4ccc(F)c(F)c4)cc3C(=O)N2C)O1 -21.2%
COc1ccccc1CNC(=O)C[C@@H]1CC[C@H]2[C@H](COc3ccc(NC(=O)Nc4ccc(F)c(F)c4)cc3C(=O)N2C)O1 -26.4%
COCC(=O)Nc1ccc2c(c1)C(=O)N(C)[C@H]1CC[C@@H](CC(=O)O)O[C@H]1CO2 -2.08%
COCCNC(=O)C[C@@H]1CC[C@H]2[C@@H](COc3ccc(NC(C)=O)cc3C(=O)N2C)O1 9.45%
COc1ccccc1CNC(=O)C[C@@H]1CC[C@H]2[C@@H](COc3ccc(NC(=O)Nc4ccc(F)c(F)c4)cc3C(=O)N2C)O1 -26.3%
Cc1nc(Nc2nc(CSc3nc4ccccc4[nH]3)cc(=O)[nH]2)nc2ccccc12 19.8%
Cc1ccc2c(C)nc(Nc3nc(CSc4nc5ccccc5[nH]4)cc(=O)[nH]3)nc2c1 0.806%
NC(=O)c1ccc(-n2nnnc2SCC(=O)c2ccc(O)c(O)c2)cc1 1.97%
Cc1ccc(-n2nnnc2SCC(=O)N2c3ccccc3NC(=O)C2(C)C)cc1 -3.77%
O=C(C[C@H]1CC[C@@H]2[C@H](COC[C@H](O)CN2C(=O)C2CCCC2)O1)NCc1ccncc1 -9.04%
N#Cc1cnn2c1nc(N1CCCCC1)c1ccccc12 -9.38%
CC(C)Cc1nnc(NC(=O)Cc2ccccc2[N+](=O)[O-])s1 13.4%
CCCCn1c(SCC(=O)Nc2nnc(CC)s2)nc2c1c(=O)n(C)c(=O)n2C -3.31%
COc1ccccc1CNC(=O)C[C@@H]1CC[C@@H]2[C@@H](COc3ccc(NC(=O)Nc4ccc(F)c(F)c4)cc3C(=O)N2C)O1 -28.1%
COc1ccccc1C(=O)Nc1ccc2c(c1)C(=O)N(C)[C@@H]1CC[C@@H](CC(=O)NCc3ccc(Cl)c(Cl)c3)O[C@H]1CO2 -25%
COc1ccccc1C(=O)Nc1ccc2c(c1)C(=O)N(C)[C@@H]1CC[C@H](CC(=O)NCc3ccc(Cl)c(Cl)c3)O[C@@H]1CO2 -24.2%
COc1ccccc1CNC(=O)C[C@@H]1CC[C@@H]2[C@H](COc3ccc(NC(=O)Nc4ccc(F)c(F)c4)cc3C(=O)N2C)O1 -27.8%
COc1ccccc1C(=O)Nc1ccc2c(c1)C(=O)N(C)[C@@H]1CC[C@@H](CC(=O)NCc3ccc(Cl)c(Cl)c3)O[C@@H]1CO2 -8.54%
COc1ccccc1C(=O)Nc1ccc2c(c1)C(=O)N(C)[C@@H]1CC[C@H](CC(=O)NCc3ccc(Cl)c(Cl)c3)O[C@H]1CO2 -5.9%
O=C(c1ccccc1F)N1C[C@H]2[C@@H](c3ccccc31)[C@@H](CO)N2Cc1ccc2c(c1)OCO2 6.54%
CCOc1ccc(Cl)cc1S(=O)(=O)n1cnc2cc(C)c(C)cc21 29.3%
Cc1ccc(-n2nnc(-c3nccs3)n2)cc1 16.2%
CCOc1ccc(CSC2=NCCN2)cc1Cl 20.8%
CCCNC(=O)C[C@@H]1CC[C@H]2[C@H](COc3ccc(NC(=O)Cc4cccs4)cc3C(=O)N2C)O1 -2.59%
CCc1cccc(CC)c1NC(=O)COC(=O)C1(c2ccc(Cl)cc2)CCCC1 -10.1%
COc1ccc(OC)c(S(=O)(=O)N2CCNCC2)c1 -9.55%
Cn1nc(CC(=O)N2CCN(c3ccccc3)CC2)c2ccccc2c1=O -11%
COc1cccc(C(=O)N2C[C@@H]3[C@H](c4ccccc42)[C@@H](CO)N3C(=O)c2ccc(F)cc2)c1 -8.38%
COc1cccc(C(=O)N2C[C@@H]3[C@H](c4ccccc42)[C@H](CO)N3C(=O)c2ccc(F)cc2)c1 22.7%
CC(C)NC(=S)N1CCn2c(nc3ccccc32)C1 8.37%
CC(C)CC(=O)NCCCN1CCN(CCCNC(=O)CC(C)C)CC1 -6.68%
CCOC(=O)c1ccc(-n2ccnc2)c(NC(=O)c2cccc(Br)c2)c1 8.02%
Cn1cnc(S(=O)(=O)N2C[C@@H](O)COC[C@H]3O[C@@H](CC(=O)NC4CCCC4)CC[C@@H]32)c1 0.434%
CCOC(=O)CN1C(=O)C(C)(C)Oc2ccc(C(=O)Nc3ccccc3)cc21 -9.1%
CC(=O)N1[C@H](CNC(=O)C2CC2)[C@@H](c2ccc(-c3ccccc3)cc2)[C@@H]1CO -2.22%
Cc1cc(C)c2nc(Nc3nc(CSc4nc5ccccc5[nH]4)cc(=O)[nH]3)nc(C)c2c1 101%
O=C(C1CCN(Cc2ccc(F)cc2)CC1)N1CCN(C/C=C/c2ccccc2)CC1 -10.2%
CC(=O)N1CCc2cc(S(=O)(=O)NCCCN3CCN(Cc4ccccc4)CC3)ccc21 6.61%
COc1ccc(-c2cc(NC(C)=O)c3ncc(-c4cc(OC)c(OC)c(OC)c4)n3c2)cn1 38.9%
N#C/C(=N\Nc1ccc(S(=O)(=O)N2CCCCC2)cc1)C(N)=S 0.783%
COc1cc(S(=O)(=O)N2CCOCC2)ccc1NC(=O)CSc1n[nH]c(=O)[nH]c1=O 7.53%
Cc1ccc(NC(=O)c2ccc(S(=O)(=O)N3CCOCC3)cc2)nc1 12.6%
C[C@H](CO)N1C[C@H](C)[C@H](CN(C)Cc2ccc(C(F)(F)F)cc2)Oc2ccc(N(C)C)cc2CC1=O 12.2%
C[C@H](CO)N1C[C@H](C)[C@H](CN(C)Cc2ccc3c(c2)OCO3)Oc2ccc(N(C)C)cc2CC1=O 9.52%
COC(=O)C(CC(C)C)Oc1ccc2c(C)cc(=O)oc2c1 (stereo not given) 7.53%
CC(Oc1ccc(Cl)cc1)c1ccnn1S(=O)(=O)c1ccc(Cl)cc1 (stereo not given) 13.2%
COC(=O)c1ccccc1NC(=O)Cn1c(-c2nonc2N)nc2ccccc21 22.3%
C[C@H](CO)N1C[C@H](C)[C@@H](CN(C)C(=O)Nc2cccc3ccccc23)Oc2ccc(NC(=O)Nc3cccc4ccccc34)cc2CC1=O -5.3%
C[C@@H]1CN([C@@H](C)CO)C(=O)Cc2cc(NC(=O)Nc3cccc4ccccc34)ccc2O[C@H]1CN(C)C(=O)Nc1cccc2ccccc12 -8.21%
C[C@H]1CN([C@@H](C)CO)C(=O)Cc2cc(NC(=O)Nc3cccc4ccccc34)ccc2O[C@H]1CN(C)C(=O)Nc1cccc2ccccc12 -9%
C[C@H]1CN([C@@H](C)CO)C(=O)Cc2cc(NC(=O)Nc3cccc4ccccc34)ccc2O[C@@H]1CN(C)C(=O)Nc1cccc2ccccc12 5.36%
COc1ccc(NC(=O)Nc2cccc3c2O[C@H](CN(C)Cc2ccc4c(c2)OCO4)[C@@H](C)CN([C@@H](C)CO)C3=O)cc1 26.5%
FC(F)(F)c1nnc2c(Sc3ccccc3)nc3ccc(Cl)cc3n12 -26.1%
CCC1=NN(C(=O)c2ccccc2O)C(O)(c2ccccc2)C1 (stereo not given) 9.78%
CCC(=O)N1[C@H](CN(CC)C(=O)c2cccc(F)c2)[C@H](c2ccccc2)[C@@H]1CO -7.02%
COc1ccc(CNC(=O)C(c2ccc(C)o2)N(Cc2cccs2)C(=O)Cc2cccs2)cc1 (stereo not given) 14.8%
CC(C)Cc1nc2sc3c(=O)[nH]cnc3c2c2c1CCC2 -10.5%
Cc1ccc(S(=O)(=O)Nc2ccc(C(=O)NCc3ccccn3)cc2)cc1 19.8%
O=c1[nH]c(=O)c2[nH]c(=O)n(-c3ccccc3)c2[nH]1 -5.9%
CCS(=O)(=O)N1Cc2ccccc2CC1C(=O)NCC12CC3CC(CC(C3)C1)C2 (stereo not given) -10.2%
O=C(c1ccc(F)cc1)N1[C@H](CO)[C@@H]2c3ccccc3NC[C@@H]21 28.1%
CCn1nc(C(=O)Nc2ccc(S(=O)(=O)Nc3nccs3)cc2)c2ccccc2c1=O 13%
CC(C)NC(=O)N1[C@H](CO)[C@@H]2c3ccccc3N(C(=O)c3ccc(F)cc3)C[C@@H]21 -10.3%
CCCNC(=O)N1[C@H](CO)[C@@H]2c3ccccc3N(C(=O)c3ccc(F)cc3)C[C@@H]21 2.61%
CCN(C[C@@H]1[C@@H](c2ccccc2)[C@@H](CO)N1C(=O)COC)S(C)(=O)=O -10% [at 30 µM]
O=C(Nc1ccccc1)c1cc([N+](=O)[O-])ccc1NC1CCCCC1 -3.71%
O=C(Nc1ccccc1Br)C1CCN(S(=O)(=O)c2cccs2)CC1 -12.6%
Cc1cc(C)cc(NC(=O)C2CCN(c3nccs3)CC2)c1 5.7%
CN1C(=O)c2cc(NC(=O)Cc3cccs3)ccc2OC[C@@H]2O[C@@H](CC(=O)NCC3CCCCC3)CC[C@@H]21 -1.42%
CN1C(=O)c2cc(NC(=O)NC3CCCC3)ccc2OC[C@H]2O[C@@H](CC(=O)O)CC[C@H]21 -4.5%
Cc1ccc(-c2nc(CSCC(=O)NCCN3CCN(Cc4ccccc4)CC3)c(C)o2)cc1 -18.4%
Cc1ccc(CC(=O)N(Cc2ccccc2)c2ccccn2)cc1 20.7%
